Assay outcomes (PubChem BioAssay)
A selection: hits, their analogues and other compounds. The true share with any hit is near 18%.
DT40 TDP1 CPT: growth inhibition of DT40 Tdp1-/-;hTDP1 cells with camptothecin (screen for TDP1 inhibitors); chicken DT40 Tdp1-/-;hTDP1 cells + 20 nM CPT, ATP luminescence, 48 h; Potency, µM (top dose mostly 46.2 µM), for the others: at the top dose activity change, negative = growth inhibition, usual class: inhibitors; actives 12% (n = 420,000); AID 686979; also: potency is read from the fitted curve at half-maximal effect; % is scaled to controls: 0 for no effect and ±100 for the full control effect; nearly all actives have a fitted effect of over 55% in size
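Cell growth measured by CellTiter-Glo luminescence after a minimum 48 h, 37 C compound exposure with 20 nM CPT in Tdp1-knockout DT40 cells stably expressing hTDP1, seeded 400/well; qHTS titration format.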
TDP1 block: blocks human tyrosyl-DNA phosphodiesterase 1 | recombinant TDP1, AlphaScreen DNA substrate cleavage | Potency, µM (top dose mostly 130 µM), inactives show at the top dose activity change, negative = inhibition, most hits filed as inhibitors | actives 0.28% (n = 350,000) | AID 485290; also: potency is read from the fitted curve at half-maximal effect; % is scaled to controls: 0 for no effect and ±100 for the full control effect; nearly all actives have a fitted effect of over 40% in size
Target sequence (Q9NUW8 whole entry, looked up): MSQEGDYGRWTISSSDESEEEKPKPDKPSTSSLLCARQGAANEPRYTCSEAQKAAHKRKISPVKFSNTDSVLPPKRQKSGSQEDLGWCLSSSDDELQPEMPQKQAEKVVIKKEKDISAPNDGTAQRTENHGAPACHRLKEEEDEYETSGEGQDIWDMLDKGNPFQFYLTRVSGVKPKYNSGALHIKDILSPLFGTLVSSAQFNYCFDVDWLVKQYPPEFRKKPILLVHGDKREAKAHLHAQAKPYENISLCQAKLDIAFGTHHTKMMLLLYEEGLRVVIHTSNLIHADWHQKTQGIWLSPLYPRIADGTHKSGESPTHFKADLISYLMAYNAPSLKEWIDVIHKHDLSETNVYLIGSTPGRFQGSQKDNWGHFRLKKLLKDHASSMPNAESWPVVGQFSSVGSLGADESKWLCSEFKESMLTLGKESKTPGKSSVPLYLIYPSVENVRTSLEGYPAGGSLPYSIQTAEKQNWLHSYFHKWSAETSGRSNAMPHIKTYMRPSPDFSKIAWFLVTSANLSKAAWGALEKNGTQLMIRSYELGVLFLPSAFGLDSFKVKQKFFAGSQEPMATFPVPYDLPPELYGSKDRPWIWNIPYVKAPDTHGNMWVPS
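Compounds were preincubated with Tdp1 (1 nM final) for 15 min at room temperature before substrate (15 nM final) started a 5 min reaction; beads (10 ug/ml final) were then added for 10 min before AlphaScreen detection.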
HepG2 viability: counter-screen for TGF-b inhibitors: cytotoxicity in HepG2 cells; HepG2 CAGA-GFP viability, ATP luminescence, 18 h; Potency, µM (highest dose often 46.1 µM), for inactives: at the highest dose activity change, negative = cytotoxicity, most hits filed as cytotoxic; actives 0.76% (n = 410,000); AID 588856; also: potency is read from the fitted curve at half-maximal effect
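HepG2 CAGA-GFP cells (1000/well, DMEM with 1% FBS) received compound, then TGF-beta at 500 pg/mL final, and were incubated 18 hours at 37 degrees C. Viability was read by CellTiter-Glo luminescence. Media-only wells were set as complete cell-killing and DMSO as no toxicity.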
TGFb inhibitor: blocks TGF-b signaling; AID 588855; HepG2 CAGA-GFP TGF-b/SMAD3 reporter, GFP fluorescence, 18 h; TGF-beta stimulated, 500 pg/mL final; Potency, µM (series often up to 46.1 µM), inactives show at the highest dose activity, negative = inhibition, actives largely listed as inhibitors; actives 1.2% (n = 410,000); also: potency is read from the fitted curve at half-maximal effect; % is scaled to controls: 0 for no effect and ±100 for the full control effect; nearly all actives have a fitted effect of over 65% in size
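Inhibition was scored as loss of TGF-beta-induced (500 pg/mL final, 18 hours, 37 degrees C) GFP in HEPG2 cells carrying a CAGA-GFP reporter, in DMEM with 1% FBS. Well GFP was summed per cell; Activity was normalised to unstimulated and stimulated DMSO wells, then concentration-response fitting.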
IL1B secr inh: inhibitors of inflammasome signaling (IL-1 beta secretion) | activity change, % at 57.5 µM | AID 743279 | actives 4.7% (n = 360,000) | THP-1 LPS/ATP IL-1B secretion, AlphaLISA, 16 h; stronger effect = lower value; in the data active = activity change below about -50%; inconclusive = mostly about -30% to -49%; also: % is scaled to controls: 0 for no effect and ±100 for the full control effect
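THP-1 cells pretreated 1 hr with compounds (up to 57.5 uM final), then stimulated with LPS (250 ng/mL final) plus ATP (1.25 mM final); secreted IL-1B measured by AlphaLISA after 16 hr, decreased signal indicating inhibition.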
TDP1 cell noCPT: qHTS for Inhibitors of human tyrosyl-DNA phosphodiesterase 1 (TDP1): qHTS in cells in absence of CPT; DT40 Tdp1-/- hTDP1 cells, no CPT, ATP luminescence, 48 h; Potency, µM (doses to about 46.2 µM), inactives show at the highest dose activity change, negative = growth inhibition, hits mostly inhibitors; actives 15% (n = 420,000); AID 686978, 2013; also: potency is read from the fitted curve at half-maximal effect; % is scaled to controls: 0 for no effect and ±100 for the full control effect; nearly all actives have a fitted effect of over 55% in size
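Readout: luminescence from CellTiter-Glo after 30 min in the dark at RT. Cells: DT40 Tdp1-/- with stable hTDP1, 400/well. Exposure: compounds alone, ≥48 hr, 37 °C.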
Active calls of the source: *; ? = inconclusive; . = not tested or not shown; [ ] = dose if it differs, or a comment. Unless noted, calls follow the shape of the dose curve; as a rule, active = well fitted curve in the direction sought with a large enough effect; inconclusive = small, poorly fitted or top-dose-only effect, or another doubt; inactive = no such curve, though single readings can be large; an effect the other way counts as inactive or inconclusive.

SMILES	DT40 TDP1 CPT	TDP1 block	HepG2 viability	TGFb inhibitor	IL1B secr inh	TDP1 cell noCPT
Nc1ccc(CCCC(=O)NCc2cccnc2)cc1	3%	.	-15%	0%	-1	-4%
Cc1ccc(Cl)cc1N1CCN(CCNC(=O)Nc2ccccc2Cl)CC1	16µM*	0%	6%	7%	.	12µM*
Cc1cc(S(=O)(=O)N2CCCC(N(C)CCc3ccccn3)C2)c(C)cc1Cl (stereo unspecified)	21µM*	3%	-57%	?	?	21µM*
Cc1ccccc1NC(=O)c1cccc(N2C(=O)C3C4CC(C(Br)C4Br)C3C2=O)c1 (stereo unspecified)	-1%	1%	6%	-1%	14	1%
COc1ccc(N2CCN(C(=O)c3cccc(Cn4cc(Cl)cn4)c3)CC2)cc1	?	7%	-14%	-29%	-4	23µM*
Cc1ccc(-n2c(C)cc(/C=C3/C(=N)N4C(c5ccccc5)=CSC4=NC3=O)c2C)cc1	?	2%	37%	0%	13	23µM*
CCCC(=O)Nc1nc(-c2ccc3c(c2)CCN3S(C)(=O)=O)cs1	?	3%	-3%	-21%	?	23µM*
O=C(Nc1ccccc1C(F)(F)F)Nc1c[nH]c(=O)[nH]c1=O	-1%	3%	-1%	6%	.	-4%
O=C(Oc1ccc(OC(=O)C2CCC2)cc1)C1CCC1	?	?	12%	-1%	15	23µM*
Cc1cc(NS(=O)(=O)c2ccc(NC(=O)c3ccc(Cl)cc3[N+](=O)[O-])cc2)no1	7%	4%	0%	11%	-16	-2%
CCCCc1nn(-c2cc(Cl)ccc2OC)c2c1C(=O)CC(C)(C)C2	12µM*	4%	-20%	?	-6	21µM*
CCCCc1c(O)nc(SCC(=O)c2ccccc2)n(-c2ccccc2)c1=O	2.9µM*	3%	11%	-24%	25	2.6µM*
CCNC(=O)C1CCN(S(=O)(=O)c2ccc(F)cc2)CC1	?	2%	-15%	-13%	2	18µM*
COc1ccc(S(=O)(=O)N[C@H]2CC[C@H](CCNC(=O)c3ccccc3F)O[C@@H]2CO)cc1	-26%	.	.	.	-77*	-14%
CS(=O)(=O)N(CC(=O)N/N=C/c1cc2c(cc1Br)OCO2)c1ccccc1Br	?	4%	0%	?	?	15µM*
CC(C)(C)c1cnnn1-c1ccc(NC(=O)c2ccc(Br)o2)cc1	-27%	6%	-11%	23%	13	-27%
CC1=C(C(=O)Nc2cccc(C(F)(F)F)c2)C2(CCCCC2)OC1=O	?	1%	-6%	.	.	16µM*
CC(C)C(NC(=O)c1cccs1)C(=O)NC1CCCCC1 (stereo unspecified)	-9%	0%	-10%	3%	-15	6%
COC(=O)c1ccccc1NC(=O)C(C)Oc1ccccc1 (stereo unspecified)	7.3µM*	.	-101%	?	15	5.8µM*
O=C(OCn1ncc(Cl)c(Cl)c1=O)c1cccc(C(F)(F)F)c1	?	-4%	7.1µM*	?	-101*	3.3µM*
Cc1ccc(OCC(=O)N2CCN(c3nnc(-c4ccccc4)c4ccccc34)CC2)cc1	?	5%	-21%	-7%	-73*	?
COc1cc(/C=N/N2CCN(Cc3ccccc3)CC2)cc(OC)c1OC(C)=O	35%	6%	-8%	-7%	15	5%
COc1ccc(NC(=O)CC2Oc3ccccc3NC2=O)c(OC)c1 (stereo unspecified)	5%	.	-6%	7%	18	-18%
CC(C)N1CC2(CC(c3ccccc3F)=NO2)CN1C(=O)c1ccco1 (stereo unspecified)	-2%	.	-12%	?	14	-9%
O=C(Nc1ccc(Br)cc1F)c1ccc2nsnc2c1	?	1%	-2%	2%	4	8.2µM*
SMILES	DT40 TDP1 CPT	TDP1 block	HepG2 viability	TGFb inhibitor	IL1B secr inh	TDP1 cell noCPT
O=C(NN=c1c(=O)c2ccccc2c1=O)c1ccccc1	18µM*	1%	16µM*	11µM*	?	18µM*
CC1=C(C(=O)OC2CCCCC2)C(c2ccco2)C2=C(CC(C)(C)CC2=O)N1 (stereo unspecified)	18µM*	-1%	-8%	17%	-14	?
CCOc1ccccc1C1C(C(=O)Nc2ccccc2)=C(C)Nc2nc(SCC(=O)c3ccc(C)cc3)nn21 (stereo unspecified)	7.3µM*	5%	-16%	?	.	9.2µM*
COCc1cn(-c2nc3ccccc3s2)nn1	4%	.	.	.	49	0%
COc1ccc(CNC(=O)c2cc3cc4ccc(C)cc4nc3o2)cc1	?	-2%	-9%	?	.	23µM*
O=C(COC(=O)C1CCC(N2C(=O)C3C4CCC(C4)C3C2=O)CC1)c1ccc(F)cc1 (stereo unspecified)	0%	10%	-2%	1%	21	-2%
COCC(=O)C(C(=O)OC)[C@H](CCc1ccccc1)NC(=O)OC (stereo partly specified)	.	2%	.	.	.	.
COc1ccc(-c2nc(CNS(=O)(=O)c3ccc(F)cc3)cs2)cc1	?	-3%	-29%	.	.	18µM*
CCN(CC)c1ccc(C(=O)NNC(=O)Cn2c(=O)cnc3ccccc32)cc1	3%	.	-4%	-14%	-3	-3%
Cc1cc(C)cc(N2C(=O)CS(=O)(=O)C23C(=O)N(Cc2ccc(F)cc2)c2ccc(C)cc23)c1 (stereo unspecified)	18µM*	0%	-24%	3%	.	21µM*
COc1ccc(OC)c(NC(=O)c2cccc(N3C(=O)C4C5CCC(C5)C4C3=O)c2)c1 (stereo unspecified)	23µM*	1%	-4%	0%	0	16µM*
O=C(Nc1cccc(S(=O)(=O)N2CCOCC2)c1)c1cn(-c2ccccc2)nc1-c1ccc(F)cc1	?	0%	-69%	-9%	55	?
COc1ccccc1Cc1c(-c2cccc(Br)c2)nc2ccc(Br)cn12	?	.	-23%	?	12	?
